From PubChem BioAssay (NCATS)
Records with an inconclusive call do not appear. Activity calls are given as the source filed them. Calls come from the whole dose curve; as a rule, active = well fitted cell-killing curve with a large enough effect; inconclusive = small, poorly fitted or top-dose-only effect; inactive = flat fitted curve, though single readings scatter.

assay: Cellular viability qHTS for adrenocortical cancer (ACC) cell line NCI-H295R (AID 1963990); conditions: CellTiter-Glo ATP luminescence, 48 h; series mostly up to 46.1 µM; activity change, negative = viability loss: at the top concentration; note: nearly all actives have a fitted effect of over 60% in size
Source text: PI: Naris Nilubol, MD Surgical Oncology Program, National Cancer Institute (NCI) National Institute of Health (NIH), Bethesda, Maryland Adrenocortical cancer (ACC) is a rare malignancy with poor survival outcomes and few treatment options. Currently, mitotane is the only FDA-approved therapy for ACC. Although adjuvant radiation therapy is rarely utilized, it has the potential to improve survival in select cases. Through a quantitative high-throughput drug screen (qHTS), we identified auranofin (AF), a thioredoxin reductase (TXNRD) inhibitor, as a promising candidate drug. This study aims to evaluate whether AF can enhance the efficacy of radiation therapy in the treatment of ACC. Two human ACC cell lines, SW-13 and NCI-H295R, were screened using the National Center for Advancing Translational Sciences (NCATS) Pharmaceutical Collection (NPC) and the Mechanism Interrogation PlatE (MIPE) library (~4,991 compounds). CellTiter-Glo (Cat # G7570, Promega, Madison, WI) was utilized to measure cell viability. Described herein are the results of the corresponding viability assay.
PROTOCOL TABLE (as described by Inglese J, Shamu CE and Guy RK. 2007) SEQUENCE No. (e.g., 1, 2, 3, etc.); […] (e.g., Cells, Incubation, Reagent, etc.); VALUE; DESCRIPTION. 1; Cells; 5 uL; white, solid-bottom, 1536-well tissue-culture treated plates. 2; Time; overnight culture at 37C with 5% CO2. 3; Compounds and control; 23 nL; Kalypsis pin tool (Wako USA) equipped with a 1536-well pin head to transfer to the assay plates. 4; Time; 48 hours; 37C with 5% CO2. 5; Reagent; 4 uL; CellTiter-Glo luminescent substrate mix. 6; Time; 20 min at room temperature. 7; Detection; Luminescence; ViewLux plate reader NOTES (numbers refer to Sequence numbers above) 1. NCI-H295R cells were harvested from a T175 flask and resuspended in ITS-supplemented DMEM serum-free medium at a concentration of 300 000 cells/mL. Then 5 uL of resuspended cells were dispensed into each well of white, solid-bottom, 1536-well tissue-culture-treated plates using a multidrop combi dispenser. The plates were covered with stainless steel gasket lids. 2-3. The plates were cultured overnight at 37C with 5% CO2. Twenty-three nL of compounds (eight selected concentrations from the NPC / MIPE) or positive control (10 mM stock of bortezomib) in DMSO was transferred to each well of the assay plate using a pin tool (Kalypsys, San Diego, CA, USA). The final concentration of the compounds in the 5 uL assay volume ranged from 0.5 nM to 46 uM. 4-6. After 48 hours of incubation at 37C and 5% CO2, 4 uL of CellTilter-Glo luminescent substrate mix (Promega, Madison, WI, USA) was added to each well. Then the plates were incubated for 20 minutes at room temperature. 7. After incubation, luminescence was measured using a ViewLux plate reader (PerkinElmer, Waltham, MA, USA) with a clear filter was used to measure the number of metabolically competent cells. To determine compound activity in the qHTS assay, the titration-response data for each sample was plotted and modeled by a four-parameter logistic fit yielding IC50 and efficacy (maximal response) values. Raw plate reads for each titration point were normalized relative to positive control ([…], 100% inhibition) and DMSO-only wells (basal, 0%). REFERENCES: Inglese J, Shamu CE and Guy RK, Reporting data from high throughput screening of small molecule libraries, Nature Chemical Biology, 2007, 3(8): 438-441. doi.org/10.1038/nchembio0807-438.

SMILES	activity change, negative = viability loss	Potency
CNC(=O)Cn1cc(-c2ccc3c(c2)C(F)CC32NC(=O)N(CC(=O)N(Cc3ccc(F)cc3)C(C)C(F)(F)F)C2=O)cn1 (stereo not given)	-16.8% (inactive)	
Nc1nnc(-c2cccc(Cl)c2Cl)c(N)n1		inactive
CCc1c2c(nc3ccc(O)cc13)-c1cc3c(c(=O)n1C2)COC(=O)[C@]3(O)CC		1.26 µM (active)
C=CC(=O)N1CC(N2CCN(C(=O)CNc3cc(C4(C)CC4)c(Cl)cc3O)CC2)C1		15.8 µM (active)
CN1c2cc(O)c(N=NC(N)=O)cc2CC1S(=O)(=O)O (stereo not given)	-0.144% (inactive)	
CC(C)C[C@@H](N)[C@H](O)C(=O)N[C@H](C(=O)N[C@H](C(=O)N[C@@H](CC(=O)O)C(=O)O)C(C)C)C(C)C	1.72% (inactive)	
C[C@H]1O[C@@H](O[C@H]2CC[C@@]3(C)[C@H](CC[C@@H]4[C@@H]3C[C@@H](O)[C@]3(C)[C@@H](C5=CC(=O)OC5)CC[C@]43O)C2)C[C@H](O)[C@@H]1O[C@H]1C[C@H](O)[C@H](O[C@H]2C[C@H](O)[C@H](O[C@@H]3O[C@H](CO)[C@@H](O)[C@H](O)[C@H]3O)[C@@H](C)O2)[C@@H](C)O1		0.164 µM (active)
NC(=O)Nc1sc(-c2ccc(F)cc2)cc1C(N)=O		25.1 µM (active)
Cc1cc(Nc2cc(N)ncn2)c(=O)n2c1C(=O)NC21CCCCC1	-11.7% [at 20 µM] (inactive)	
COc1ccc(S(=O)(=O)N2CCc3cccc(-c4ccncc4)c32)cc1		0.158 µM (active)
Cc1cnc(NC(=O)Nc2cc(Br)c(C)cc2OC[C@@H]2CNCCO2)cn1		2.51 µM (active)
C[C@]12CCC(=O)C=C1[C@@H]1C[C@@H]1[C@H]1[C@@H]3[C@@H]4C[C@@H]4[C@@]4(CCC(=O)O4)[C@@]3(C)CC[C@@H]12	-31.8% (inactive)	
CN1[C@@H]2CCC[C@H]1CC(NC(=O)c1nn(C)c3ccccc13)C2 (stereo not given in full)	-10.4% (inactive)	
CC(C)(C)C(=O)OCOC(=O)[C@@H]1N2C(=O)[C@@H](NC(=O)[C@H](N)c3ccccc3)[C@H]2SC1(C)C	-8.39% (inactive)	
O=C(Oc1cccc2cccnc12)c1ccccc1		23.1 µM (active)
Cc1cc2nc3c(=O)[nH]c(=O)nc-3n(CC(O)C(O)C(O)CO)c2cc1C (stereo not given)	-19.1% (inactive)	
COCCNCCCn1c(C(=O)CF)c(-c2ccc(C)cc2)c2c(N)ncnc21	-12.5% (inactive)	
CCC(C)(C)c1ccc(CC(C)CN2C[C@@H](C)O[C@@H](C)C2)cc1 (stereo not given in full)		18.4 µM (active)
Cc1c(CN2CCN(S(C)(=O)=O)CC2)sc2c(N3CCOCC3)nc(-c3cnc(N)nc3)nc12		0.794 µM (active)
CS(=O)(=O)Oc1ccc2c(NC(N)=O)c(C(=O)c3ccc(Cl)cc3Cl)oc2c1	-5.28% (inactive)	

SMILES	activity change, negative = viability loss	Potency
CC1CC(OC(=O)C(O)c2ccccc2)CC(C)(C)N1C (stereo not given)	-1.46% (inactive)	
O=S(=O)(O)NC1CCCCC1	-11.5% (inactive)	
CCc1ccc(CCOc2ccc(CC3SC(=O)NC3=O)cc2)nc1 (stereo not given)		inactive
CCCOc1ccc2c(c1)CC[C@@H]1[C@@H]2CC[C@]2(C)C(OC)CC[C@@H]12 (stereo not given in full)	1.04% (inactive)	
COc1cc(C(C)C)c(Oc2cnc(NC(CO)CO)nc2N)cc1I	-3.31% (inactive)	
CCOC(=O)[C@H](CCc1ccccc1)N[C@@H](C)C(=O)N1Cc2ccccc2C[C@H]1C(=O)O		16.4 µM (active)
CCC(=O)NS(=O)(=O)c1ccc(-c2c(-c3ccccc3)noc2C)cc1	1.93% (inactive)	
CCCOc1ccn2c(C(C)=O)cc(-c3ccccc3S(C)(=O)=O)c2c1	-17.6% (inactive)	
O=C(O)[C@@H](c1ccc(OCc2ccc3ccccc3n2)cc1)C1CCCC1	14.1% (inactive)	
NC(=O)C1(N2CCCCC2)CCN(CCCC(=O)c2ccc(F)cc2)CC1	11.9% (inactive)	
CCCCNc1ncc(-c2ccc(CN3CCOCC3)cn2)c(NC2CCC(O)CC2)n1 (stereo not given)	-36.4% [at 20 µM] (inactive)	
C=C1C(=O)OC(CCCCCCCC)C1C(=O)O (stereo not given)	-0.0656% (inactive)	
OCc1ccc(-c2ccc(-c3ccc(CO)s3)o2)s1		28.2 µM (active)
c1ccc2c(-c3cnn4cc(-c5ccc(N6CCNCC6)cc5)cnc34)ccnc2c1		3.16 µM (active)
Cc1c(F)cc2c(=O)c(C(=O)O)cn3c2c1CCC3C (stereo not given)	-24.8% (inactive)	
Cn1cnc(=N)c2[nH]cnc21	-10.6% [at 92.7 µM] (inactive)	
C=CC(=O)N1C[C@H](Nc2ncnc3[nH]ccc23)CC[C@@H]1C	-3.68% (inactive)	
CN1CCN(C2CCN(C(=O)Nc3cc(Oc4ccc(NC(=O)C5(C(=O)Nc6ccc(F)cc6)CC5)c(F)c4)ccn3)CC2)CC1		25.1 µM (active)
CC1Oc2cc(cnc2N)-c2c(nn(C)c2C#N)CN(C)C(=O)c2ccc(F)cc21 (stereo not given)		20 µM (active)
Nc1ccn([C@@H]2CS[C@H](CO)O2)c(=O)n1	4.11% (inactive)	
